Test results reported in PubChem BioAssay.
A number with no mark means an inactive call. Calls of active or inactive are those of the source. No stated cut-off is given here; in the data, active means inhibition above about 28%; inactive means the rest.

Assay: StAR promoter reporter inhibitors, counter-screen for LRH-1 inverse agonist project, cell-based, luminescence, high throughput (AID 651611)
Conditions: StAR promoter luciferase reporter counterscreen, at 3.6 µM, hits give high values

Q: With `COc1ccc(NC(=O)CSc2nnc(-c3ccccn3)n2N)cc1Cl` as the molecule, how does the inhibition read?
A: 20.3%

Q: For `CS(=O)(=O)N1Cc2cc(C(=O)NCC3CC3)nc(-c3cccc(-c4cccnc4)c3)c2[C@@H]1CCO`, which inhibition is on record?
A: 8.47%

Q: With `COc1ccc(NC(=O)CSC2=NCCN2)cc1` as the molecule, how does the inhibition read?
A: -2.78%

Q: Which inhibition does the source give for `c1ccc2c(c1)CC1(CCCC1)n1nnnc1-2` here?
A: 5.24%

Q: Which inhibition does the source give for `CCOc1ccc(CCNC(=O)COC(=O)c2cc([N+](=O)[O-])ccc2N2CCOCC2)cc1OCC` here?
A: 9.91%

Q: For `O=C(c1ccc(Oc2ccc(Cl)cc2)c([N+](=O)[O-])c1)N1CCCC1`, which inhibition is on record?
A: -14.7%

Q: Which inhibition does the source give for `CN(C)c1cc[n+](Cc2c(Cl)cccc2Cl)cc1` here?
A: 7.95%

Q: With `COc1cc(OC)cc(-c2oc3cccnc3c2C#CCCO)c1` as the molecule, how does the inhibition read?
A: 2.16%

Q: With `COc1ccc(OC)c(-n2c(-c3ccc(S(C)(=O)=O)cc3)cc(C=O)c2C)c1` as the molecule, how does the inhibition read?
A: 25%

Q: Which inhibition does the source give for `COc1ccc(CN(C)C(=O)CCl)cc1` here?
A: 14.9%

Q: Which inhibition does the source give for `COc1cc2c(cc1OC)CN(C(=O)Cn1ccccc1=O)CC2` here?
A: 16.3%

Q: Which inhibition does the source give for `O=C(NCc1cccnc1)c1cccn2c(=O)c3sccc3nc12` here?
A: 17.9%

Q: Which inhibition does the source give for `COc1ccc(-n2c(/C=C(\C)O)nc(=O)c3c(C)cc(C)nc32)cc1` here?
A: 12.9%

Q: Which inhibition does the source give for `CC[n+]1ccc(/C=C/c2ccc(N(C)C)cc2)c2ccccc21` here?
A: 77.7% (active)

Q: With `CC(=O)Nc1ccc(NC(=O)CSc2ccc(-c3ccc(-n4ccnc4)cc3)nn2)cc1` as the molecule, how does the inhibition read?
A: 9.71%

Q: With `O=C(CSc1nnc(Cc2cccs2)n1Cc1ccco1)Nc1ccc(Cl)cc1Cl` as the molecule, how does the inhibition read?
A: 9.49%

Q: Which inhibition does the source give for `Clc1ccc(COc2cccc(CNCc3ccncc3)c2)cc1` here?
A: 2.94%

Q: With `COc1ccc(CCNC(=O)COC(=O)C2CC2C)cc1` (stereo not given) as the molecule, how does the inhibition read?
A: 3.36%

Q: Which inhibition does the source give for `COc1ccc(Br)cc1/C=C/C(=O)c1ccc(NC(C)=O)cc1` here?
A: 81.4% (active)

Q: For `CCCc1nc(SCC(=O)c2ccc(F)cc2)c2ccccc2n1`, which inhibition is on record?
A: 5.26%

Q: With `COc1ccccc1-c1nnc2sc(-c3ccc(N(C)C)cc3)nn12` as the molecule, how does the inhibition read?
A: 50.1% (active)

Q: With `COc1ccc(CCNC(=O)CSc2nc3[nH]ncc3c(=O)n2-c2ccccc2Br)cc1OC` as the molecule, how does the inhibition read?
A: 5.86%

Q: Which inhibition does the source give for `Oc1ccccc1-c1nc(NCC2CCCO2)c2ccccc2n1` (stereo not given) here?
A: 26.3%

Q: Which inhibition does the source give for `CS/C(=C\[N+](=O)[O-])Nc1ccc(OC(F)(F)F)cc1` here?
A: 42% (active)

Q: Which inhibition does the source give for `O=C(Nc1c(F)cccc1F)c1cnc(N2CCN(c3ccccn3)CC2)c2ccccc12` here?
A: 41.4% (active)

Q: With `CCCc1nnc(SCC(=O)Nc2ccc(OC)cc2)o1` as the molecule, how does the inhibition read?
A: 5.23%

Q: Which inhibition does the source give for `CCCc1nc2cc(C)c(Br)c(C)n2c1Cc1ccc(OC)cc1C` here?
A: 15.2%

Q: With `CCCc1cc(=O)oc2c(C)c(OCC(=O)NC3CC(C)(C)NC(C)(C)C3)ccc12` as the molecule, how does the inhibition read?
A: 6.86%

Q: For `CN1CC(=O)N(CC(=O)Nc2ccc(N3CCOCC3)cc2)C1=O`, which inhibition is on record?
A: 18.7%

Q: With `CS(=O)(=O)N1CCCC(c2nc(-c3ccc(S(=O)(=O)NCc4ccccc4)cc3)no2)C1` (stereo not given) as the molecule, how does the inhibition read?
A: -1.45%

Q: With `CCN1CCN(c2ccc(S(=O)(=O)N3CCCCC3)cc2NC(=O)/C=C/c2ccc([N+](=O)[O-])cc2)CC1` as the molecule, how does the inhibition read?
A: 0.06%

Q: Which inhibition does the source give for `COc1ccc(-c2nnnn2-c2ccccc2OC)cc1` here?
A: 8.71%

Q: With `COc1cc2oc(-c3ccc(O)cc3)cc(=O)c2c(O)c1OC` as the molecule, how does the inhibition read?
A: 7%

Q: For `Cc1cc(OCC(=O)Nc2nccs2)c2c(C)c(C)c(=O)oc2c1`, which inhibition is on record?
A: 42% (active)

Q: For `O=C(Cc1ccc(S(=O)(=O)N2CCCC2)s1)Nc1cccc([N+](=O)[O-])c1`, which inhibition is on record?
A: 7.13%

Q: With `NC(=O)COc1ccc2c3c(c(=O)oc2c1)CCCCC3` as the molecule, how does the inhibition read?
A: -1.98%

Q: For `CCOc1ccc(NC(=O)CSc2nc3[nH]ncc3c(=O)[nH]2)cc1`, which inhibition is on record?
A: 8.84%

Q: Which inhibition does the source give for `O=C1C(Cl)=C(N2CCOCC2)C(=O)N1c1ccc(Br)cc1` here?
A: 12.1%

Q: For `COc1cc(/C=N/NC(N)=S)ccc1OCC(=O)Nc1ccc(C)cc1`, which inhibition is on record?
A: -3.71%

Q: For `O=C(COC(=O)Cn1[nH]c(=O)c2ccccc2c1=O)NNC(=O)c1ccc(Br)cc1`, which inhibition is on record?
A: 27.8% (active)
